40 compounds from PubChem BioAssay (NCI) can be followed below.

Several values for one entry are separate records, joined by “and”; a condition that tells them apart may be missing. Equal values may be shown once. Compounds without any hit were thinned out: in the full panel of roughly 83,000, 20% have a hit.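 Treatment: one concentration, 48 hours, 96-well format. Scoring: percent growth, with anything below 10 considered active.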 Values without a mark were called inactive. Activity calls are given as the source filed them.

The subject of this assay is MDA-MB-468 breast. Put plainly: NCI-60 one-dose screen, 48 h (100 = growth as untreated, 0 = no growth, -100 = all killed). To be noted: 10 µM unless noted.
Consider `O=C(/C=C\c1ccc2c(c1)OCO2)/C=C/c1ccc2c(c1)OCO2`, for which the growth was 20.3%.

For the compound `COc1cc(/C=C\c2cc(/C=C\c3ccc(O)c(OC)c3)n(C(=O)COc3ccc(Cl)cc3Cl)n2)ccc1O`, the growth was 12.5%.

Regarding `CC(C)(C)c1cc(C(C)(C)c2ccccc2)cc(Cc2cc(C(C)(C)c3ccccc3)cc(C(C)(C)C)c2O)c1O`, the growth was 95.2%.

`Nc1ncnc2c1ncn2C1CC(O)C(CO)O1` (stereo not given): the growth is 113% and 99.9%.

As to `Nc1nc2c(s1)CCc1cn(S(=O)(=O)c3ccccc3)cc1-2`, the growth is 83.2%.

For the compound `COc1ccc(F)cc1/C=C/C(=O)/C=C(/C=C/c1cc(F)ccc1OC)OB(F)F`, the growth is 31.5%.

For `Cc1nn(-c2ccccc2)c(-n2ccnc2)c1/C=N/Nc1nc(-c2ccc(Cl)c(Cl)c2)cs1`, the growth is -8.71% (active).

With `COc1ccc(/C=N/c2cc(C(C)(C)C)nn2-c2ccccc2)cc1`, the growth was 124%.

On to `C=C1c2nc3ccccc3n2C=C(c2ccc(Cl)cc2)N1Cc1ccc(OC)cc1`, for which the growth is 80.8%.

For `N/C(=C\C(=O)n1nc(-c2ccccc2)cc1N)c1ccccc1`, the growth is 19.2%.

As for `OCC(Nc1ncnc2ccc(-c3cnc4cnccn34)cc12)c1ccccc1` (stereo not given), the growth is -2.48% (active).

Take `Cc1nn(-c2ccccc2)c(N)c1N=C1NC(=O)/C(=C/c2ccc(Br)cc2)S1`: the growth is 86.6%.

Regarding `CN1C(=O)/C(=C/c2ccc(C(=O)Nc3ncc(Cc4ccc(Cl)cc4)s3)cc2)SC1=S`, the growth is 25.2%.

For `Nc1nc(N)c2c(n1)NC(c1ccc(Cl)cc1)CC(c1ccc(Nc3nc(NCCO)nc(N4CCOCC4)n3)cc1)=N2` (stereo not given), the growth was 73.7%.

In the case of `COC(=O)c1ccc2cc(OC)c(OC)cc2c1`, the growth is 98.6%.

Regarding `Cc1cc2c3ccc(C)[n+](C)c3ccc2n1C`, the growth was 19.1%.

Consider `C[C@H](CCC(=O)NCc1ccc(C(=O)Nc2ccccc2N)cc1)[C@H]1CC[C@H]2[C@@H]3[C@@H](O)C[C@@H]4C[C@H](O)CC[C@]4(C)[C@H]3CC[C@]12C`, for which the growth is 71.2%.

Take `Cn1cc(-c2nonc2-c2c[nH]c3ccccc23)c2cc(Br)ccc21`: the growth was 59.5%.

Consider `CS(=O)(=O)N(c1cc(-c2ccc3ncnc(Nc4ccc(F)c(Cl)c4)c3c2)cnc1Cl)S(C)(=O)=O`, for which the growth was -19.6% (active).

On to `N#Cc1c(N)nc2c(c(-c3ccc(Cl)cc3)nn2-c2ccccc2)c1C#N`, for which the growth is 90.1% [100 µM].

Consider `COc1ccc(-c2nn(-c3ccc(S(C)(=O)=O)cc3)cc2/C=N/O)cc1`, for which the growth is 117%.

For `COc1cccc(C=Nc2cc(C(C)C)c(O)cc2C)c1O`, the growth was 95%.

In the case of `CC1=C(C)C(=O)C(Nc2cccc(C(F)(F)F)c2)=C(Br)C1=O`, the growth is -61.4% (active).

As to `CCN(C)S(=O)(=O)Nc1cccc(Nc2ncnc3cc(NC(=O)CCl)ccc23)c1Cl`, the growth is 9.82% (active).

As for `Cc1[nH]nc(C(N)=O)c1[N+](=O)[O-]`, the growth is 85.5%.

Regarding `O=C1OC(c2ccc(Cl)c(Cl)c2)=C/C1=C/c1cccc([N+](=O)[O-])c1`, the growth is 92.3%.

For the compound `COC(=O)CC1=C(C)/C(=C/c2[nH]c(-c3ccc[nH]3)cc2OC)N=C1C`, the growth was 19%.

Regarding `O=C(NNc1nc2cc(F)cc(F)c2n2cccc12)c1ccncn1`, the growth was -7.49% (active).

For the compound `COc1cc2c3c(c4c5ccccc5[nH]c4c2c(OC)c1OC)C(=O)N(CCN1CCOCC1)C3=O`, the growth was 65.7%.

Regarding `CN1CCN(Cc2ccc(NC(=O)c3cncc(C#Cc4cnc5ccc(OCCCS(C)(=O)=O)nn45)c3)cc2C(F)(F)F)CC1`, the growth is -61.6% (active).

For the compound `CCOC(=O)C1=C(C)n2nc(CC#N)c(C#N)c2NC1c1ccc(CC)cc1` (stereo not given), the growth is 114%.

On to `O=C(Nc1cccc(Cl)c1)Nc1nc2ccc(-c3cccc4ccccc34)cc2s1`, for which the growth was 37.6%.

Regarding `Oc1ccc(CSc2nnc(-c3ccc(Br)cc3)o2)c2cccnc12`, the growth was 35.4%.

As for `COc1ccc(-c2nc(/C=C3\SC(=NCc4ccccc4)NC3=O)c3ccccn23)cc1`, the growth is -56.9% (active).

Turning to `O=C(c1ccc2ncc(-c3nc(NC4CC4)ncc3F)n2c1)N1CCOCC1`, the growth was 32.8%.

As for `C(=C\c1ccccc1)/CN1CCN(C(c2ccccc2)c2ccccc2)CC1`, the growth is 89.6%.

For `CCN(CC)c1ccc(/C=N/NC(=O)c2ccc(NS(C)(=O)=O)cc2)c(O)c1`, the growth was -10.8% (active).

On to `O=C1NC(=O)/C(=C\c2ccncc2)N1`, for which the growth was 102%.

In the case of `CC1CC2C3CCC4=CC(=O)CCC4(C)C3CCC2(C)C1(O)C(=O)CO` (stereo not given), the growth was 115%.

`CCn1c(Sc2nnc(Nc3ccccc3)s2)nc2c1c(=O)n(C)c(=O)n2C`: the growth was 91.8%.
